Rows were chosen to be rich in hits. Some 3.5% of all compounds tested hit in one or more screens of this group.
mHTT-CaM PPI inh: mHTT-calmodulin interaction abrogation. AlphaScreen His-mHTT/GST-CaM binding, luminescence. inhibition, % at 15 µM. hit rate 3.6% among 190,000;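 note: 0% = both proteins with DMSO and 100% = one protein alone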
Pf apPOL inh: Pf-apPOL DNA polymerase inhibition. inhibition, % at 10 µM. AID 1794808. Recombinant Pf-apPOL, molecular beacon fluorescence, 1.5 h. hit rate 0.25% among 210,000
The depositor's hits bear a star; . = no result shown. Cut-off read from the data, not from the text of the source: active = inhibition above about 50%; inactive = the rest.

SMILES | mHTT-CaM PPI inh | Pf apPOL inh
CCc1ccccc1NC(=O)N1c2ccccc2Sc2ccccc21 | -15.6 | -1.2
COc1ccc(-c2ccc(N3C(c4ccsc4)=Cc4ccc(F)cc4C3c3c[nH]c4ccccc34)cc2)cc1 (stereo not drawn) | 82.4* | -4.2
O=[N+]([O-])c1ccccc1C1Nc2c(cccc2[N+](=O)[O-])C2C=CCC21 (stereo not drawn) | 65.0* | 5.1
CCN1C(=O)C2(C(C#N)=C(N)Oc3n[nH]c(-c4ccncc4)c32)c2ccccc21 (stereo not drawn) | 7.0 | -21.7
CC1(C)OCC2(CO1)CN(C(=O)C13CC4CC(CC(C4)C1)C3)C2 | -3.9 | -3.8
Cc1cc(=O)[nH]c(SCC(=O)Nc2cc(C(F)(F)F)ccc2Cl)n1 | -4.0 | -0.6
CC(=O)CC1c2cc(F)ccc2C=C(c2ccsc2)N1c1ccc(C#CC2(O)CCCCC2)cc1 (stereo not drawn) | -11.8 | -7.9
CCOC(=O)CNC(=O)CSc1nnc(NC(=O)NC(C)(C)C)s1 | -15.5 | 1.8
COc1ccc(CN2CCc3nc(N4CCN(c5ncccn5)CC4)ncc3C2)cc1 | 100.2* | -3.5
Cc1ccc(C(=O)N2CCN(C(=O)c3ccccc3)C2c2ccc(N(C)C)cc2)cc1 (stereo not drawn) | 40.0 | 6.3
CS(=O)(=O)N1CCC(C(=O)NCCCN2CCN(c3ccccc3)CC2)CC1 | -13.0 | -10.4
CCNc1cc(N2CCCC(CCC(=O)Nc3ccc(OC)cc3OC)C2)ncn1 (stereo not drawn) | 17.4 | -5.7
c1ccc(OCCC2CCNCC2)cc1 | -1.8 | -3.6
COc1ccc(NC(=O)CSc2nccc(=O)[nH]2)cc1 | -4.7 | -3.7
CC(=O)Oc1ccc2c(c1)OC(=Cc1cccc(Br)c1)C2=O | 1.2 | -6.4
O=C(Nc1ccc(Cl)c(Cl)c1)c1ccc(F)c(S(=O)(=O)NCCc2ccccc2)c1 | 71.0* | 4.6
CC(C)c1nc(N2CCCC2=O)sc1C(=O)N1CCN(c2ccc(F)cc2)CC1 | 32.5 | -0.6
CNC(=O)N1CCCC(c2cccc(C(=O)N3CCC4(CC3)OCCO4)c2)C1 (stereo not drawn) | 11.6 | -9.2
Cc1cc2c(c(=O)[nH]1)C(=O)O/C2=C/c1cn[nH]c1-c1cccs1 | 64.1* | .
O=C(Cc1ccc(Cl)cc1)N1CCc2[nH]cnc2C1c1ccccn1 (stereo not drawn) | 90.9* | -19.6
Cc1cccc(N2CCN(S(=O)(=O)CCN)CC2)c1 | -9.4 | -3.7
CC(C)(C)NC(=O)N1CCN(C(C(=O)N2CCCC2)C2CCCC2)CC1 (stereo not drawn) | -1.3 | -3.7
COc1cc(O)c(C(CCN2CCCC(C)C2)c2cc(OC)c(OC)c(OC)c2)c(OC)c1 (stereo not drawn) | 8.6 | -6.4
Cn1c(C(=O)NCCN2CCCC2)cc2c1CCN(Cc1cccc(F)c1)C2 | 79.2* | 11.8
COc1nc(-n2nc(C)cc2C)nc(-n2nc(C)cc2C)n1 | -7.8 | 64.0*
SMILES | mHTT-CaM PPI inh | Pf apPOL inh
COc1cccc(Nc2ncc3c(n2)CCN(Cc2cc(OC)ccc2OC)C3)c1 | 35.4 | -6.0
Cc1ccc(-c2nc(C(=O)Nc3ccc(Cl)cc3)cs2)n1C | -7.4 | -5.1
Cc1cc(C)c(Cc2c(C)nc3c(C(=O)NC4CC4)cnn3c2C)c(C)c1 | 46.0 | -6.8
CS(=O)(=O)c1ccc(Cc2nnc(NC(=O)CSc3ccc(Cl)cc3)o2)cc1 | 56.5* | -25.0
Cc1cc(Oc2ncnc(N)c2[N+](=O)[O-])ccc1C(C)C | 13.0 | -1.8
O=c1[nH]c2ccccc2n1CCCSc1nc2ccccc2o1 | 51.0* | -4.8
COc1cccc(C2C(C#N)=C(N)OC3=C2C(=O)CCC3)c1 (stereo not drawn) | -0.3 | -7.0
CCc1nccn1S(=O)(=O)c1nc(C)c(Cl)c(C)c1C#N | -0.3 | .
CC1=CC(C)(C)N(C(=O)C(C)N2C(=O)c3ccccc3C2=O)c2cc(C)ccc21 (stereo not drawn) | 3.0 | 2.8
CCOc1ccccc1N1CCN(S(C)(=O)=O)CC1 | -4.5 | -1.2
COc1ccc(C2=NOC(C(=O)Nc3ccc4c(c3)OCO4)C2)cc1OC (stereo not drawn) | 55.4* | -1.2
CCCCCc1cc(=O)oc2c(C(CCN3CCCCC3)c3ccc(OC)cc3)c(OC)cc(OC)c12 (stereo not drawn) | 100.1* | -19.1
CNc1ncnc2c1C(c1cccc([N+](=O)[O-])c1)c1c(NC)ncnc1O2 | 13.0 | 75.4*
COc1ccc(-n2c(SCC(=O)NC3CCCCC3)nc3n[nH]c(C)c3c2=N)cc1 | 79.0* | -2.8
COCC(=O)NC1CCc2[nH]c3c(C)cccc3c2C1 (stereo not drawn) | 9.9 | -2.4
Cc1ccc(NS(=O)(=O)c2ccc(Cl)cc2)cc1 | -21.6 | 5.1
O=C(NCc1cccs1)c1cc2c(s1)CCN(C(=O)c1ccccc1)C2 | 5.1 | -3.4
O=C(Cc1cccnc1)N1CCCn2nc(-c3ccc(F)cc3)cc2C1 | -4.0 | -14.4
Cc1ccc(/C=C/NC(=O)c2ccco2)cc1C | 76.7* | -3.9
COc1ccc(C)cc1NCc1ccccc1C | 81.0* | 8.7
